The campaign covered roughly 3,400 compounds. About 840 (25%) were called active. About 11% were inconclusive and are not listed.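 Rule for the calls: active = fitted half-maximal concentration of signal decrease at or below twice the sample's top tested concentration; inconclusive = flat curve between -70 and -30 percent, or poor fit; inactive = flat within 30 percent, signal rise, or potency above limit.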 Only a sample is shown. Entries with a potency or affinity are not part of this list.

This assay in a line: T. gondii growth inhibition with IFN-gamma, dose response, cell-based, ME49Luc, HeLa, luciferase, 72 h (AID 1259418). The note with it: T. gondii ME49Luc in IFN-y HeLa, hits give low values, -100% = high-dose IFN-γ control wells; at 19.5 µM unless noted.
Regarding `CC(C)N1CCN(CC#N)C2(CCN(C(=O)c3ccc[nH]3)C2)C1=O` (stereo not given), the max activity is 43.6% (inactive).
Take `COc1ccc(CC(=O)Nc2ccc(-c3nc(-c4ccccc4)co3)cc2)cc1`: the max activity was -7.29% [at 1.35 µM] (inactive).
The same measure for `CCOc1ccccc1-c1nc(CN(c2ccc(OC)cc2)S(=O)(=O)c2ccccc2)c(C)o1`: 7.8% (inactive).
In the case of `O=C(Cn1c(=O)c(S(=O)(=O)c2ccccc2)cc2ccccc21)N1CCCC1` it was -8.97% [at 0.16 µM] (inactive); in that of `COc1ccc(-c2nc(Nc3cc(C)ccc3OC)c3ccccc3n2)cc1`, 19.6% (inactive); in that of `Cc1ccc(CC(=O)Nc2ccc(-c3nc(-c4ccccc4)co3)cc2)cc1`, 9.88% [at 5 µM] (inactive).
The same measure for `O=C(CC1Nc2c3ccccc3nc(=S)n2C1=O)NCCc1ccc(Cl)cc1` (stereo not given): -20.4% [at 0.16 µM] (inactive); for `CCOC(=O)C(=O)Nc1ccc(-c2nc(-c3cc(C)ccc3C)co2)cc1`: 15.3% [at 0.16 µM] (inactive); for `COc1cc(OC)c(NC(=O)Nc2ccc(-c3nc(-c4ccc(C)cc4)co3)cc2)cc1Cl`: 86.6% (inactive).
For `NC(=O)C1(N2CCCCC2)CCN(c2ccc(NC(=O)c3ccccc3F)cc2C(=O)O)CC1`, the max activity was -16.3% [at 0.35 µM] (inactive).
Take `Cc1ccc(C(=O)Nc2ccc(N3CCC(C(N)=O)(N4CCCCC4)CC3)c(C(=O)O)c2)cc1`: the max activity is 15% [at 2.6 µM] (inactive).
In the case of `CCOC(=O)C1CCC(CNC(=O)Nc2ccc(-c3nc(-c4ccc(C)cc4C)co3)cc2)CC1` (stereo not given) it was -7.93% [at 0.35 µM] (inactive); in that of `COc1cc(NC(=O)CN2CCC3(CC2)N=C(c2cccc(F)c2)C(=O)N3)cc(OC)c1`, -16.9% (inactive).
The same measure for `Cc1ccc(-c2coc(-c3ccc(NC(=O)Nc4ccc(C)c(F)c4)cc3)n2)c(C)c1`: 14.2% (inactive); for `COc1ccc(-c2nc(Cn3c(=O)c4c(C)cc(C)nc4n(-c4ccccc4)c3=O)c(C)o2)cc1`: -4.82% [at 10 µM] (inactive).
For `COc1cccc(C(=O)Nc2ccc(-c3nc(-c4ccccc4)co3)cc2)c1`, the max activity was -14.9% [at 10 µM] (inactive).
Regarding `COc1cccc(NC(=O)CN2CCC3(CC2)N=C(c2ccc(F)cc2)C(=O)N3)c1`, the max activity is -15.6% [at 0.68 µM] (inactive).
In the case of `COc1cccc(C(=O)Nc2ccc(-c3nc(-c4ccc(C)cc4)co3)cc2)c1` it was 73.1% (inactive); in that of `CCOc1ccc(-c2nc3c(s2)CN(S(=O)(=O)c2ccc(C(C)C)cc2)CC3)cc1`, 12.8% (inactive).
In the case of `O=C(CC1N=C2c3ccccc3N=C(SCc3cc(=O)n4cc(Cl)ccc4n3)N2C1=O)NCc1ccco1` (stereo not given) it was 13% [at 10 µM] (inactive); in that of `Cc1ccc(C(=O)Nc2c(C(=O)N3CCCC3)[nH]c3ccccc23)cc1`, 14.8% [at 2.6 µM] (inactive).
In the case of `COc1ccc2c(c1)NC1(CCN(C(=O)Cc3ccc(Cl)cc3)CC1)c1cccn1-2` it was 7.11% [at 10 µM] (inactive); in that of `O=C(Cc1ccc(F)cc1)N1CCC2(CC1)Nc1ccc(Cl)cc1-n1cccc12`, -6.77% [at 5 µM] (inactive); in that of `CN(C)C(=O)COCc1cncc2c1CCN(c1ccccn1)C2`, 11.3% [at 10 µM] (inactive).
For `CCc1nc(OCC(=O)Nc2cccc(SC)c2)c2ccccc2n1`, the max activity was 9.62% [at 0.16 µM] (inactive).
For `CCN1C(=O)CCc2cc(NC(=O)CC(C)C)ccc21`, the max activity was 6.42% [at 0.35 µM] (inactive).
In the case of `O=C(C[C@H]1CC[C@@H]2[C@H](COC[C@H](O)CN2C(=O)c2cc(Cl)cc(Cl)c2)O1)N1CCc2ccccc2C1` it was -23.1% (inactive).
In the case of `O=C(C[C@H]1CC[C@H]2[C@@H](COC[C@@H](O)CN2S(=O)(=O)c2ccccc2F)O1)N1CCC(Cc2ccccc2)CC1` it was 25.4% [at 10 µM] (inactive); in that of `O=C(C[C@@H]1CC[C@H]2[C@@H](COC[C@H](O)CN2Cc2ccc(Oc3ccccc3)cc2)O1)N1CCN(c2ccccc2)CC1`, 16% [at 10 µM] (inactive).
Regarding `O=C(C[C@@H]1CC[C@@H]2[C@H](COC[C@H](O)CN2Cc2ccc3c(c2)OCO3)O1)N1CCCCC1`, the max activity was 28.4% (inactive).
The same measure for `COc1ccccc1-c1nc(Cn2nnc(-c3nc(-c4cccc(C)c4)no3)c2C)c(C)o1`: 6.08% [at 0.35 µM] (inactive); for `CCOc1ccc(-c2nc3c([nH]2)c(=O)n(C)c(=O)n3C)cc1OC`: 30.3% [at 10 µM] (inactive); for `CC1=NN(C2CCS(=O)(=O)C2)C(=O)C1(Sc1ccccc1)Sc1ccccc1` (stereo not given): -15.9% [at 10 µM] (inactive).
The same measure for `COc1ccc(CC(=O)Nc2ccc(-c3nc(-c4ccc(C)cc4C)co3)cc2)cc1`: 23.3% [at 0.68 µM] (inactive); for `CN1CCN(Cc2cnc3n2CCN(CC2CCOCC2)C3)CC1`: 10.5% (inactive).
On to `O=C(C[C@H]1CC[C@@H]2[C@H](COC[C@H](O)CN2Cc2cc(F)ccc2F)O1)NCc1ccc(Oc2ccccc2)cc1`, for which the max activity is 17.5% [at 5 µM] (inactive).
In the case of `O=C(C[C@H]1CC[C@H]2[C@@H](COC[C@H](O)CN2Cc2cc(F)ccc2F)O1)NCc1ccc(Oc2ccccc2)cc1` it was 17.6% [at 2.6 µM] (inactive); in that of `Cc1ccc(C)c(NC(=O)CN2CCC3(CC2)N=C(c2ccc(F)cc2)C(=O)N3)c1`, 21.8% [at 10 µM] (inactive); in that of `Cc1cccc(-c2nc(CSc3nc4c(c(=O)[nH]3)CN(C(C)C)CC4)c(C)o2)c1`, 19.2% [at 0.68 µM] (inactive).
Take `O=C(CC1CCCCC1)Nc1ccc(-c2nc(-c3ccccc3)co2)cc1`: the max activity was 19.4% (inactive).
In the case of `Cc1ccc(NC(=O)Nc2ccc(-c3nc(-c4ccccc4)co3)cc2)cc1F` it was 16.5% [at 0.16 µM] (inactive); in that of `O=C(Cn1c(=O)c(S(=O)(=O)c2ccccc2)cc2ccccc21)NCc1ccccc1Cl`, -23.2% [at 0.16 µM] (inactive).
The same measure for `CCOC(=O)CNC(=O)Nc1ccc(-c2nc(-c3cc(C)ccc3C)co2)cc1`: 5.17% [at 0.68 µM] (inactive).
`Cc1ccc(CN2CCC3(CC2)N=C(c2ccc(C)cc2)C(=O)N3)cc1`: the max activity is 12.6% [at 2.6 µM] (inactive).
The same measure for `Cc1ccc(-c2coc(-c3ccc(NC(=O)C(C)(C)C)cc3)n2)cc1`: 29.4% [at 10 µM] (inactive).

Source of the values: PubChem BioAssay AID1259418 (Broad Institute, 2018).
